Source: PubChem BioAssay (NCI)
About 83,000 compounds went through this panel and 20% of them were active in at least one assay; those are over-represented in the sample as a whole.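 The endpoint reported here, percent growth, reads 100 for growth as untreated, 0 for no net growth and -100 for all cells dead.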 Unmarked numbers belong to inactive results. Calls of active or inactive are those of the source. Rule for the calls: active = growth percent below 10; inactive = the rest.

Experiments:
Assay in all cases: NCI-60 one-dose screen, 48 h (100 = growth as untreated, 0 = no growth, -100 = all killed)
Settings in all cases: 10 µM unless noted
HCT-15 colon = test system: HCT-15 colon
HT29 colon = test system: HT29 colon
SNB-75 CNS = test system: SNB-75 CNS
SNB-19 CNS = test system: SNB-19 CNS
U251 CNS = test system: U251 CNS
PC-3 prostate = test system: PC-3 prostate
SK-MEL-5 melanoma = test system: SK-MEL-5 melanoma
UACC-62 melanoma = test system: UACC-62 melanoma
LOX IMVI melanoma = test system: LOX IMVI melanoma
SK-MEL-28 melanoma = test system: SK-MEL-28 melanoma
SK-MEL-2 melanoma = test system: SK-MEL-2 melanoma
EKVX NSCLC = test system: EKVX NSCLC
SN12C renal = test system: SN12C renal
UO-31 renal = test system: UO-31 renal
TK-10 renal = test system: TK-10 renal
ACHN renal = test system: ACHN renal
CAKI-1 renal = test system: CAKI-1 renal
A498 renal = test system: A498 renal
CCRF-CEM leukemia = test system: CCRF-CEM leukemia
MOLT-4 leukemia = test system: MOLT-4 leukemia

SMILES	growth (HCT-15 colon)	growth (HT29 colon)	growth (SNB-75 CNS)	growth (SNB-19 CNS)	growth (U251 CNS)	growth (PC-3 prostate)	growth (SK-MEL-5 melanoma)	growth (UACC-62 melanoma)	growth (LOX IMVI melanoma)	growth (SK-MEL-28 melanoma)	growth (SK-MEL-2 melanoma)	growth (EKVX NSCLC)	growth (SN12C renal)	growth (UO-31 renal)	growth (TK-10 renal)	growth (ACHN renal)	growth (CAKI-1 renal)	growth (A498 renal)	growth (CCRF-CEM leukemia)	growth (MOLT-4 leukemia)
O=C(/C(=C\c1ccc([N+](=O)[O-])cc1)S(=O)Cc1ccc(F)cc1)c1ccc(F)cc1 (stereo not given)	2.57% (active)	-55% (active)	72.1%	41%	10.3%	7.46% (active)	76.7%	-22.4% (active)	-52.1% (active)	23.2%	78%	84.2%	-43.7% (active)	-39% (active)	25.8%	-7.56% (active)	44.3%	82.2%	0.265% (active)	5.93% (active)
O=C(CNCCN1CCOCC1)N1c2cccc3cccc(c23)N(C(=O)CNCCN2CCOCC2)C1c1cn(-c2ccccc2)nc1-c1cccc([N+](=O)[O-])c1	43.6%	7.37% (active)	57.9%	77.1%	55.2%	62.4%	57.7%	94.8%	53.9%	64%	96.5%	84.6%	79.4%	65.1%	108%	88.7%	66%	84.5%	17.5%	48.5%
Nc1c(S(=O)(=O)O)cc2c3c(cccc13)C(=O)OC2=O	95.9%	106%	79.2%	99.7%	97.8%	106%	102%	97.8%	94.3%	115%	51%	91.5%	98.9%	86.7%	127%	95.2%	79.9%	106%	102%	88.9%
CCN(CC)CCOc1ccc(NC(=O)C(C(C)C)N2C(=O)/C(=C/c3ccc(Br)cc3)SC2=S)cc1 (stereo not given)	-40.9% (active)	-5.87% (active)	66%	57.6%	71.7%	64.5%	89.2%	95.3%	62.9%	89%	101%	90%	73.3%	74.5%	95.6%	62.1%	81%	99.5%	-16.7% (active)	3.96% (active)
CC(=O)[C@@H]1CC[C@]2(C(N)=O)CC[C@]3(C)[C@H](CC[C@@H]4[C@@]5(C)CCCNC(C)(C)[C@@H]5CC[C@]43C)[C@@H]12	70.7%	3.98% (active)	80.4%	86.2%	81.7%	65.5%	75.9%	83.5%	84.4%	95.8%	86.2%	93.9%	86.5%	76.5%	120%	107%	93.1%	96.6%	88.3%	60.5%
OC(c1cccc(C(F)(F)F)c1)c1cnccc1NC1CCCCC1 (stereo not given)	81.3%	37.9%	72.1%	89.3%	76%	69.4%	69.6%	74%	82.4%	98.4%	92.6%	77.6%	73.5%	52.2%	82.7%	87.2%	69.5%	77.4%	62%	71.6%
CC[C@]12C=CCN3CC[C@@]4(c5cc(NC(=O)CCC(=O)O[C@H]6CC[C@H]7[C@@H]8CCC9=CC(=O)CC[C@@H]9[C@H]8CC[C@]67C)c(OC)cc5N(C)[C@H]4[C@@](O)(C(=O)OC)[C@@H]1OC(C)=O)[C@@H]32	62.2%	62.8%	68.6%	85%	74.1%	53.6%	43.8%	64.1%	84.7%	91.7%	81.9%	73.4%	81.5%	53.6%	97.4%	87.2%	67.8%	71.6%	62.7%	40.3%
CNCCOc1nc2c3cnccc3cc(-c3cc(OC)c(OC)c(OC)c3)c2c2ccncc12	-6.39% (active)	-39.9% (active)	-64.6% (active)	-8.3% (active)	-17.1% (active)	-13.4% (active)	-97.7% (active)	-62.1% (active)	-46.8% (active)	-71.6% (active)	-77.5% (active)	-45.9% (active)	-36.9% (active)	-42.7% (active)	-34.2% (active)	-73.8% (active)	-31% (active)	-87.2% (active)	-13.1% (active)	-15.1% (active)
O=C1/C=C/[C@@H](O)[C@@H]2C[C@@H](O)C[C@H]2/C=C/CCC[C@H](CCc2ccc3ncccc3c2)O1	6.02% (active)	-19.6% (active)	33.2%	28.9%	21.7%	18.3%	-95.8% (active)	4.66% (active)	-66.5% (active)	-0.806% (active)	-18.3% (active)	3.05% (active)	6.22% (active)	-0.158% (active)	-23.9% (active)	5.12% (active)	-10.2% (active)	-36.4% (active)	7.39% (active)	-35.7% (active)
O=C1c2c(c3c4cccc(F)c4[nH]c3c3ccc4ccccc4c23)C(=O)N1O	15.5%	23.8%	68.7%	30.2%	26.8%	32.5%	9.72% (active)	26.9%	18.4%	58.5%	51.5%	63.8%	41.5%	30.4%	91.1%	27.8%	29.4%	27.2%	7.09% (active)	3.29% (active)
N#CC1C(C#N)C(C(=O)c2ccc(Br)cc2)N2c3ccccc3C=CC12 (stereo not given)	23.7%	37.4%	12%	80.4%	84.6%	76.8%	61.3%	63%	78.7%	95.7%	104%	63.9%	76.1%	48%	106%	89.4%	50.7%	67.7%	84.9%	92.7%
CN(C)CCC(=O)c1ccc([N+](=O)[O-])cc1	103%	96.7%	90.9%	107%	105%	93.6%	99%	98.6%	111%	104%	109%	106%	99.1%	85.9%	98.2%	110%	96.3%	88.4%	97.2%	112%
Oc1cccc(CCc2ccc(Oc3cc(CCc4cccc(O)c4)cc(O)c3O)cc2)c1	39.1%	99.2%	72.8%	89%	74.5%	63.5%	70.2%	73.3%	62.7%	88.6%	84.1%	85.1%	67.9%	36.4%	111%	77.1%	52.7%	95.2%	24.1%	18%
CC(=O)O[C@@H]1C2CCC3C(CC[C@@]4(C)C3CC[C@@H]4C(C)N(C)C)[C@@]2(C)CC[C@@H]1NC(=O)C=C(C)C (stereo not given in full)	-58.1% (active)	-39.5% (active)	12%	65.6%	14.9%	10.5%	-93.1% (active)	-49.9% (active)	-43.5% (active)	-91.7% (active)	31.9%	30.8%	32.7%	6.19% (active)	47.2%	25.4%	-6.25% (active)	60.6%	-12% (active)	-50.6% (active)
